In the library only some 10% were active in any assay of this set; here they are far more common.
GLS inh: qHTS for Inhibitors of Glutaminase (GLS). Glutaminase kidney isoform, mitochondrial (Homo sapiens), O94925. AID 624170, 2012. 410,000 compounds, 0.21% hits. Potency, µM (titrated, usually from 45.5 µM), most hits filed as inhibitors. GLS enzymatic activity, qHTS titration
Target sequence (O94925 whole entry, looked up, canonical isoform): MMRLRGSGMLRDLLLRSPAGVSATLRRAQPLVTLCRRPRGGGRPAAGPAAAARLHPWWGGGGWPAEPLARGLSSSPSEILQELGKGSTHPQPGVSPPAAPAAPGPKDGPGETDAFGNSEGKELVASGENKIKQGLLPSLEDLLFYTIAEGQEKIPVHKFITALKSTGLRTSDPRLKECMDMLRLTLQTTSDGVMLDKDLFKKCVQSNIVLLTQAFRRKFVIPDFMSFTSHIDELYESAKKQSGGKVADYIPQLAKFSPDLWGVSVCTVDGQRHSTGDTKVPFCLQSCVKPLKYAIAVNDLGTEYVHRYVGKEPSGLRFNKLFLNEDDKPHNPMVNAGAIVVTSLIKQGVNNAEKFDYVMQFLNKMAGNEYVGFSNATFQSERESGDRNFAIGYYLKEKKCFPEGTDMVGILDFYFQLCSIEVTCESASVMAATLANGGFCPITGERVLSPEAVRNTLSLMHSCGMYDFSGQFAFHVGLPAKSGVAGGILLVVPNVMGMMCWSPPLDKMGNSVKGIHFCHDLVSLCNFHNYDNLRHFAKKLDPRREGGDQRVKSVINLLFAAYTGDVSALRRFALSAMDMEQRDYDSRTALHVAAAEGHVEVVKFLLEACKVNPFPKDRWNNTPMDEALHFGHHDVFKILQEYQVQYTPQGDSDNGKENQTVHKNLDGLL
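Human kidney-isoform GLS in 45 mM KH2PO4 pH 8.2, 0.02% Tween-20, with compound, started with 1mM L-Glutamine (added stock). Glutamate oxidase/HRP/Amplex red coupled fluorescence read at start and after 30 min at RT.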
L3MBTL1 inh: qHTS Assay for the Inhibitors of L3MBTL1. Lethal(3)malignant brain tumor-like protein 1 (Homo sapiens), Q9Y468. 230,000 compounds, 0.66% hits. AlphaScreen L3MBTL1–H3K9me1 peptide binding. AID 485360, 2010. Potency, µM (highest dose often 57.1 µM), most hits filed as inhibitors; also: nearly all actives have a fitted effect of over 60% in size
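Read-out is AlphaScreen signal from streptavidin donor and nickel chelate acceptor beads (10 ug/mL final each) bridging L3MBTL1 (50 nM) and biotinylated K9-monomethylated H3(1-15) peptide (75 nM), after 30 min compound exposure at room temperature.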
G9a block: qHTS Assay for Inhibitors of Histone Lysine Methyltransferase G9a. Histone-lysine N-methyltransferase EHMT2 (Homo sapiens), Q96KQ7. G9a H3K9 monomethylation, AlphaScreen, 2 h. Potency, µM (doses to about 102 µM), actives largely listed as inhibitors. 350,000 compounds, 8.8% hits. AID 504332, 2011; also: nearly all actives have a fitted effect of over 75% in size
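Readings reflect AlphaScreen signal from monomethyl-H3K9 antibody detection. HMT at 20 nM; substrate b-H3K9 500 nM; cofactor SAM 20 uM; 2 h RT reaction; compounds tested as titrations in qHTS with 15 min preincubation.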
BAZ2B block: qHTS Assay for Inhibitors of BAZ2B; AlphaScreen BAZ2B-H3K14Ac peptide displacement; Potency, µM (highest dose often 114 µM), most hits filed as inhibitors; 360,000 compounds, 4.4% hits; AID 504333, 2011; also: nearly all actives have a fitted effect of over 60% in size
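Protein-peptide AlphaScreen: BAZ2B 50 nM, b-H3K14Ac 50 nM, 1x PBS pH 7.4 + 0.01% Tween-20. Preincubation 30 min RT; cpd 30 min RT (top 110 uM); beads 20 min RT, light-protected.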
JMJD2A Tudor: qHTS Assay for Inhibitors of JMJD2A-Tudor Domain | AID 504339, 2011 | AlphaScreen JMJD2A-Tudor / H3K4me3 peptide binding | Lysine-specific demethylase 4A (Homo sapiens), O75164 | 390,000 compounds, 4.4% hits | Potency, µM (top dose mostly 114 µM), most hits filed as inhibitors; also: nearly all actives have a fitted effect of over 50% in size
HP1b chromo inh: HTS for Inhibitors of HP1-beta Chromodomain Interactions with Methylated Histone Tails; Chromobox protein homolog 1 (Homo sapiens), P83916; AlphaScreen HP1-beta / biotin-H3K9me3 peptide binding; Potency, µM (titrated, usually from 114 µM), hits mostly inhibitors; 390,000 compounds, 0.56% hits; AID 540317, 2011; also: nearly all actives have a fitted effect of over 70% in size
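HP1-beta protein (50 nM final) preincubated 30 min at room temperature with biotinylated H3(1-18)K9me3 peptide (50 nM) in PBS pH 7.4, 0.01% Tween-20, then compound added for 30 min. AlphaScreen streptavidin donor/nickel chelate acceptor beads (10 ug/mL final), 30 min dark, luminescence read.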
Numbers stand for hits; n = inactive; u = inconclusive; x = no result shown; ! = a repeat was not active; [ ] = remark or other dose. Calls follow the shape of the dose curve; as a rule, active = well fitted curve in the direction sought with a large enough effect; inconclusive = small, poorly fitted or top-dose-only effect, or another doubt; inactive = no such curve, though single readings can be large; an effect the other way counts as inactive or inconclusive.

SMILES	GLS inh	L3MBTL1 inh	G9a block	BAZ2B block	JMJD2A Tudor	HP1b chromo inh
Cc1ccc(CC(=O)Nc2ccncc2)cc1	n	n	50µM	n	n	n
O=C(c1ccc(C(F)(F)F)cc1)N1CCC(=O)N(C(COCc2ccccc2)Cc2ccccc2)CC1 (stereo unspecified)	n	n	56.2µM	n	n	n
COc1ccc2c(c1)CC(C(=O)Nc1ccc(Br)c(C)c1)CO2 (stereo unspecified)	n	x	n	n	n	n
COC(=O)c1sc2nc(-c3ccccc3)c3c(c2c1N)CCCC3	n	n	n	n	n	n
N#Cc1ccc(CN2CC3(CCN(C(=O)c4cccc(F)c4)CC3)C2)cc1	x	x	n[12.7 µM]	x	x	x
Nc1ccccc1SCc1cn2ccccc2n1	n	n	50µM	n	n	n
O=C(Oc1cc(-c2ccccc2)no1)c1ccc(Cl)cc1	n	x	79.4µM	u	n[11.4 µM]	n
CCOCC(=O)Nc1nc2ccc(OC)cc2s1	n	n	n[12.7 µM]	n	n	n
CC(C)Oc1ccc(CCc2n[nH]c(=S)n2-c2ccccc2)cc1	n	n	2.51µM	n	n	n
O=C(/C=C\NCC(=O)c1ccccc1)c1ccc2ccccc2c1	n	n	7.9µM	n	u	n
CC1(C)S[C@@H]2[C@H](NC(=O)[C@H](N)c3ccccc3)C(=O)N2[C@@H]1C(=O)OCOC(=O)[C@@H]1N2C(=O)C[C@@H]2S(O)(O)C1(C)C	n	x	x	x	x	x
O=C(CN1CCOCC1)Nc1ccc(F)cc1	n	x	n	n	n	n
Cc1oc2c(c1C(=O)Nc1ccccc1Br)C1=NCCN1C=N2	n	x	n	n	n	n
Cn1c(/C=N/Nc2nc3ccccc3[nH]2)nc2ccccc21	n	n	n	32µM	u	n
Cc1ccc2c(n1)Oc1ccc(C(C)C(=O)OCC(=O)N(C)C)cc1C2 (stereo unspecified)	n	x	x	x	x	x
CC1=C(C(=O)OC2CCCC2)C(c2cccc(Cl)c2Cl)CC(=O)N1 (stereo unspecified)	n	x	n	n	n	n
CCc1nnc(NC(=O)c2ccc(S(=O)(=O)N(CC)Cc3ccccc3)cc2)o1	u	n	n	50µM	n[11.4 µM]	n
Cc1nc2sc(C(c3ccco3)N3CC(C)OC(C)C3)c(O)n2n1 (stereo unspecified)	n	n	25µM	n	n	n
Oc1ccc2ccccc2c1C=Nc1ccc(Cl)cn1	n	n	1.8µM	n	25µM	n
CN(C)c1ccc(C(CNS(=O)(=O)c2ccc(Br)cc2)N2CCCC2)cc1 (stereo unspecified)	n	x	18µM	35µM	45µM	u
Cc1cc2nc(-c3ccc(SCc4ccc(C(=O)O)cc4)nc3)[nH]c2cc1C	n	n	32µM	32µM	u	n
O=S(=O)(c1cccs1)N1CN(Cc2cccs2)c2nc3ccccc3nc21	n	n	u	n	n	n
CCCC(CCC)C(N)=O	n	x	x	x	x	x
CCN1C(C(=O)c2ccccc2)=C(OC(=O)COc2ccc(C)cc2)c2ccccc2S1(=O)=O	n	x	16µM	u	50µM	n
NC(N)=NC(=O)c1nc(Cl)c(N2CCCCCC2)nc1N	n	n	50µM!	u	u	n
SMILES	GLS inh	L3MBTL1 inh	G9a block	BAZ2B block	JMJD2A Tudor	HP1b chromo inh
COc1cccc(N2CCN(c3ncccn3)CC2)c1	n	n	n	n	n	n
CCc1ccc(NC(=O)c2ccc3c(c2)C(=O)N(Cc2ccco2)C3=O)cc1	n	u	50µM	u	u	n
Cc1nc2c(c(C)c1CCC(=O)Nc1cccc(C(F)(F)F)c1)c(=O)n(C)c(=O)n2C	n	x	n	n	n	n
Nc1nnc(SCC(=O)N2CCN(c3ccccc3)CC2)s1	n	n	50µM	n	n	n
COc1ccccc1C1/C(=C(/O)c2ccc(C)cc2)C(=O)C(=O)N1CCN1CCOCC1 (stereo unspecified)	n	n	28µM	n	n	n
COc1ccccc1CNC(=O)c1cc2c(=O)n(Cc3cccs3)ccc2nc1C	n	x	n	n	n	n
COc1ccc(N2CCN(C(=O)c3ccc(CSc4ccccc4)cc3)CC2)cc1	n	n	u	44.7µM	u	u
COc1ccc(C(CC(=O)Nc2cccc(C)c2C)N2Cc3ccccc3C2=O)cc1 (stereo unspecified)	n	x	n	n	n	n
Cc1cc(C)nc(Nc2ccc(N3CCOCC3)cc2)n1	n	n	50µM	n	n	n
Cc1nc(C)c(-c2csc(Nc3ccc(O)c(C(=O)O)c3)n2)s1	u	n	79.4µM	u	n	n
Cn1c(-c2sc3cc(C(F)(F)F)cnc3c2-c2ccccn2)n[nH]c1=S	n	n	6.31µM	n	14.1µM	n
O=C(NC(C(=O)c1ccccc1)n1c(=O)cc[nH]c1=S)c1ccccc1 (stereo unspecified)	n	n	14µM	n	u	n
CN1CCC(NC(=O)Nc2ccc(Br)cc2)CC1	n	n	x	n	n	n
CCCC(=O)Nc1ccc(C(=O)NNC(=O)c2ccccc2Br)cc1	n	n	22µM	n	n	n
CCCC(=O)Nc1nnc(SCc2cc(=O)c3cc(C)ccc3[nH]2)s1	n	x	n	n	n	n
OCc1ccccc1O	n	x	n[2.33 µM]	x	x	x
COc1cc(NC(=O)Cn2nc(-c3ccc(F)cc3)ccc2=O)ccc1-n1cnnn1	n	n	n	x	n	n
O=c1c2cc(N3CCOCC3)ccc2[nH]c(=S)n1Cc1cccc(Cl)c1	n	n	n	n	n	n
O=C(O)c1ccc(S(=O)(=O)/N=C2\C=C(Nc3ccccc3F)C(=O)c3ccccc32)cc1	n	x	12.6µM	22.4µM	39.8µM	39.8µM
C#CCOCCOCCOCCNc1nc(N2CCN(C(=O)[C@H](CCCCN)n3cc(CCCC)nn3)CC2)nc(N2CCN(C(=O)[C@H](Cc3ccc(O)cc3)n3cc(CCO)nn3)CC2)n1	n	n	40µM	u	79µM	n
CC(C)Oc1ccc(C(=O)NCC(c2ccc(N(C)C)cc2)N2CCCC2)cc1 (stereo unspecified)	n	x	n[12.7 µM]	u	u	n
O=C(Nc1ccc2oc(-c3ccncc3)nc2c1)c1ccc(Br)o1	n	x	32µM	n	n	n
CC1CCN(C(=O)/C(=C\c2ccco2)NC(=O)c2ccccc2)CC1	n	x	50µM	n	n	n
COc1ccc(-c2nc(CS(=O)(=O)CC(=O)Nc3cccc(C(C)=O)c3)c(C)o2)cc1	n	x	20µM	n	n	n
COc1ccccc1N1CCN(C(=S)NC(=O)/C=C/c2ccccc2)CC1	n	n	n	n	n	n
COc1cc(Cl)c(S(=O)(=O)NCCCN2CCOCC2)cc1Cl	n	x	n	n	n	n

Screens deposited in PubChem by National Center for Advancing Translational Sciences (NCATS).
